Activity calls are given as the source filed them.

From PubChem BioAssay come the findings set out here.

Test [1] deals with PRMT1 (protein arginine N-methyltransferase 1). The test can be described thus: PRMT1 binders on small-molecule microarrays, primary screen, biochemical, small-molecule microarray, 635 nm fluorescence (AID 1088).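 Note: binding of Prmt1 protein to compounds spotted on small-molecule microarray slides.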 The note with it: small-molecule microarray binding, higher = more signal.
The nature of test [2]: yeast growth modulation, basal conditions, primary screen, YJM789 clinical isolate, OD600, 24 h (AID 1089).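 Note: growth of clinical yeast isolate S. cerevisiae YJM 789 seeded 1000 cells per well; test concentration not given here.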 The settings on record: S. cerevisiae YJM789 growth, higher = more signal, called active from +8 up or from −8 down.
A short description of test [3]: fission yeast growth modulation, primary screen, strain 972, OD600, 24 h, no modulator (AID 1090).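 Note: basal condition with compound alone and no growth modifier present; test concentration not given here.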 The settings on record: S. pombe 972 growth, higher = more signal, called active from +8 up or from −8 down.
Test [4] is described as follows: S. cerevisiae growth modulation with rapamycin, primary screen, strain BY4716, OD600, 96 h (AID 1091). Note: test concentration not given here. The note with it: higher = more signal, called active from +8 up or from −8 down.
Test [5] addresses Torsin-1A-interacting protein 2 (Homo sapiens) (UniProt Q8NFQ8). The experiment in a line: LULL1 binders on small-molecule microarray, primary screen, cell lysate, human LULL1 lysate, 635/667 nm fluorescence (AID 1092).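 Note: probe is lysate of COS7 cells overexpressing human LULL1; score merges per-feature 667 nm fluorescence with signal-to-noise.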 The settings on record: hLULL1 lysate binding, 635 nm fluorescence, higher = more signal.
The nature of test [6]: E. coli growth modulation, two-sided OD650, primary screen, E. coli filamentation project, strain DRC41, 24 h (AID 1093).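 Note: MC1000 strain lacking acrAB efflux and sulA so SOS filamentation is blocked; test concentration not given here.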 The note with it: OD650, 24 h, higher = more signal, called active from +8 up or from −8 down.
The nature of test [7]: small-molecule microarray binders of probe aLefty2, primary screen, biochemical, biotinylated probe, 635/667 nm fluorescence (AID 1094).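 Note: score merges spot fluorescence near 667 nm with spot signal-to-noise ratio.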 The note with it: higher = more signal.
Test [8] deals with Noggin (protein binding on small-molecule microarray). The experiment in a line: Noggin binders on small-molecule microarray, primary screen, biochemical, 635/667 nm fluorescence (AID 1095).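 Note: score merges 667 nm feature fluorescence with signal to noise over triplicate slides.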 The settings on record: 635 nm fluorescence, higher = more signal.
The target of test [9] is Neurogenic locus notch homolog protein 3 (Homo sapiens) (UniProt Q9UM47). The experiment in a line: NOTCH3 binders on small-molecule microarray, primary screen, biochemical, 635/667 nm fluorescence (AID 1096). The settings on record: NOTCH3 binding, 635 nm fluorescence, higher = more signal.
Sequence of Neurogenic locus notch homolog protein 3 (Homo sapiens) (Q9UM47 whole entry, looked up): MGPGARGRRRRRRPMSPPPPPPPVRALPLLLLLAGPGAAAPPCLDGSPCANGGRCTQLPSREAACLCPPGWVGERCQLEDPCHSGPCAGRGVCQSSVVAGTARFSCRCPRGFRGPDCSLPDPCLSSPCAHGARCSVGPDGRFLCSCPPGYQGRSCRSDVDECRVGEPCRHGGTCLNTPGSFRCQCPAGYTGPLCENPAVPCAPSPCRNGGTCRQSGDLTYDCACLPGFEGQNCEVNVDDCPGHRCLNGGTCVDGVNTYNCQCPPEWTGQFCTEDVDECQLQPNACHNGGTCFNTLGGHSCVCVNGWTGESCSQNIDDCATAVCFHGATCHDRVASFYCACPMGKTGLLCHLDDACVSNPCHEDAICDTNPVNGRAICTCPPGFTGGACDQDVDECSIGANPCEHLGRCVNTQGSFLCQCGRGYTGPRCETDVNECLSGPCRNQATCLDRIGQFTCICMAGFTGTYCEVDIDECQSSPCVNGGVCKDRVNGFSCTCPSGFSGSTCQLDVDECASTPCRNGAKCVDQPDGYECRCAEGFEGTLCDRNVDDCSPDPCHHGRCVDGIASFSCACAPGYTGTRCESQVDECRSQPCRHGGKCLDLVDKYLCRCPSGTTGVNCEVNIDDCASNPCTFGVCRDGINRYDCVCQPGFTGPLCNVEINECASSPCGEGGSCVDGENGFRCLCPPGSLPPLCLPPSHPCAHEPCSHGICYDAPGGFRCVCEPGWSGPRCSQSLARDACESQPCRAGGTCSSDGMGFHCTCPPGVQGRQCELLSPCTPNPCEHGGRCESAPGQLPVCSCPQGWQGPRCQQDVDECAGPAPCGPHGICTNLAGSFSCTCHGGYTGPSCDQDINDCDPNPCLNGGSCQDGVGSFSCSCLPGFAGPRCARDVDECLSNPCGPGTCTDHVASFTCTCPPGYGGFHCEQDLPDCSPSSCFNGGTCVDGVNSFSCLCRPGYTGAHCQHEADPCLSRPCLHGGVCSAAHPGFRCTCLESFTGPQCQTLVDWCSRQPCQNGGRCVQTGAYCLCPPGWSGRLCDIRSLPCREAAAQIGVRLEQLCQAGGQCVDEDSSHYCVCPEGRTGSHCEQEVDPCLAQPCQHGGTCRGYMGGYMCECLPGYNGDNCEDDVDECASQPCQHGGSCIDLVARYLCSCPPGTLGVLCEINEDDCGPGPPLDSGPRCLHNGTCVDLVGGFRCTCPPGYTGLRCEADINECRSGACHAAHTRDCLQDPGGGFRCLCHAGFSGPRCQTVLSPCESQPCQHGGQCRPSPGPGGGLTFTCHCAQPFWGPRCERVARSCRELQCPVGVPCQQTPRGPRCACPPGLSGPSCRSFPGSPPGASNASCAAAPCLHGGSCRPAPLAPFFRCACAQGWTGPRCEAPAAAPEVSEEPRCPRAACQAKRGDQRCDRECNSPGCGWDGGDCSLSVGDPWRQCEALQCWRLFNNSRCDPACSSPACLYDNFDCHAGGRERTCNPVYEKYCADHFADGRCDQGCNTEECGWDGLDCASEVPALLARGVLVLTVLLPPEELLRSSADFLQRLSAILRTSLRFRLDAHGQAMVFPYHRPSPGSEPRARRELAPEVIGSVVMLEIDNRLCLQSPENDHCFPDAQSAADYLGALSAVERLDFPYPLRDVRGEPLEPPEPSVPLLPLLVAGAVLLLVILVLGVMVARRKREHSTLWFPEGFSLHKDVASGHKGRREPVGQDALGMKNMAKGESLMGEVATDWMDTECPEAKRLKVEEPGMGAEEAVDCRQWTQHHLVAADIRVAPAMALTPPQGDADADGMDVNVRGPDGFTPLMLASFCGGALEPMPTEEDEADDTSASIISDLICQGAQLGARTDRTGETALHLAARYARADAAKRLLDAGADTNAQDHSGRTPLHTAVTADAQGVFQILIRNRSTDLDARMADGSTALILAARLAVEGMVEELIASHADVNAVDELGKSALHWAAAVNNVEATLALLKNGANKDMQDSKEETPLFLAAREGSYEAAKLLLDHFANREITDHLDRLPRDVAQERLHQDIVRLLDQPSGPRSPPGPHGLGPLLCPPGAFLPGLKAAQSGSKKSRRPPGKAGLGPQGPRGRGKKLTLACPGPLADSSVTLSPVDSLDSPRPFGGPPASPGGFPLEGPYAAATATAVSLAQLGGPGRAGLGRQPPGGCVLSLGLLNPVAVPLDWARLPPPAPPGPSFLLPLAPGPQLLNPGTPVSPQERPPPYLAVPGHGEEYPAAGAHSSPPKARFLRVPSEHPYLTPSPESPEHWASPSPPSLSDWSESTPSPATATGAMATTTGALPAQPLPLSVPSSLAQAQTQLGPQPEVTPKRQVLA
Test [10] in a line: small-molecule microarray binders of probe aEGFR, primary screen, biochemical, biotinylated probe, 635/667 nm fluorescence (AID 1097).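 Note: probe is a biotinylated anti-EGFR antibody binding compounds printed on slides; score combines fluorescence near 667 nm and signal to noise of each spot.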 The note with it: higher = more signal.
Test [11] relates to Plasmodium falciparum Sir2 (PF13_0152, Sir2A). The test can be described thus: pfSir2 binders on small-molecule microarrays, primary screen, biochemical, small-molecule microarray, 635 nm fluorescence (AID 1098).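 Note: score merges spot fluorescence intensity with its signal-to-noise ratio.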 The settings on record: small-molecule microarray binding, fluorescence 635 nm; higher = more signal.
A short description of test [12]: small-molecule microarray binders of probe aDKK1, primary screen, biochemical, biotinylated probe, 635/667 nm fluorescence (AID 1099).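 Note: score merges 667nm spot fluorescence with signal to noise across triplicate slides; reference of the scale not given here.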 The note with it: higher = more signal.
Test [13] in a line: small-molecule microarray binders of probe aCHRDL2, primary screen, biochemical, biotinylated probe, 635/667 nm fluorescence (AID 1100). The settings on record: higher = more signal.
Test [14] can be described thus: splicing luciferase reporter signal modulators, primary screen, spliceosome inhibition project, cell-based, HEK293, splice +/- reporter (AID 1101).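 Note: HEK293 cells carrying a splicing-competent luciferase reporter gene; test concentration not given here.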 The note with it: luminescence, 24 h, higher = more signal, called active from +8 up or from −8 down.
In test [15] the target is Fibroblast growth factor 10 (Homo sapiens) (UniProt O15520). The test can be described thus: FGF10 binders on small-molecule microarrays, primary screen, biochemical, small-molecule microarray, 635 nm fluorescence (AID 1102). The settings on record: FGF10 binding, fluorescence 635 nm, higher = more signal.
Sequence of Fibroblast growth factor 10 (Homo sapiens) (O15520 whole entry, looked up): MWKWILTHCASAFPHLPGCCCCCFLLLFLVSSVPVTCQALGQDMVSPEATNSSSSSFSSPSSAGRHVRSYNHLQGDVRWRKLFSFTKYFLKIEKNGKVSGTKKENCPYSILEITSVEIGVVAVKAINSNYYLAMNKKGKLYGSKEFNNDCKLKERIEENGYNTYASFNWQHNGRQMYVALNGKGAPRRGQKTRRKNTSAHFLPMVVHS
For test [16], the system named is glycogen synthase kinase-3 (GSK3A per assay name; protocol says GSK3B). The experiment in a line: GSK3 binders on small-molecule microarrays, primary screen, biochemical, small-molecule microarray, 635 nm fluorescence, GSK3A (AID 1103). Note: the record names both GSK3A and GSK3B. The note with it: small-molecule microarray binding, fluorescence 635 nm; higher = more signal.
For test [17], the target named is Epidermal growth factor receptor (Homo sapiens) (UniProt P00533). The test can be described thus: EGFR binders on small-molecule microarrays, primary screen, biochemical, small-molecule microarray, 635 nm fluorescence (AID 1104).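 Note: score merges 667 nm emission intensity with spot signal to noise over triplicate slides.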 The settings on record: EGFR binding, higher = more signal.
Sequence of Epidermal growth factor receptor (Homo sapiens) (P00533 whole entry, looked up): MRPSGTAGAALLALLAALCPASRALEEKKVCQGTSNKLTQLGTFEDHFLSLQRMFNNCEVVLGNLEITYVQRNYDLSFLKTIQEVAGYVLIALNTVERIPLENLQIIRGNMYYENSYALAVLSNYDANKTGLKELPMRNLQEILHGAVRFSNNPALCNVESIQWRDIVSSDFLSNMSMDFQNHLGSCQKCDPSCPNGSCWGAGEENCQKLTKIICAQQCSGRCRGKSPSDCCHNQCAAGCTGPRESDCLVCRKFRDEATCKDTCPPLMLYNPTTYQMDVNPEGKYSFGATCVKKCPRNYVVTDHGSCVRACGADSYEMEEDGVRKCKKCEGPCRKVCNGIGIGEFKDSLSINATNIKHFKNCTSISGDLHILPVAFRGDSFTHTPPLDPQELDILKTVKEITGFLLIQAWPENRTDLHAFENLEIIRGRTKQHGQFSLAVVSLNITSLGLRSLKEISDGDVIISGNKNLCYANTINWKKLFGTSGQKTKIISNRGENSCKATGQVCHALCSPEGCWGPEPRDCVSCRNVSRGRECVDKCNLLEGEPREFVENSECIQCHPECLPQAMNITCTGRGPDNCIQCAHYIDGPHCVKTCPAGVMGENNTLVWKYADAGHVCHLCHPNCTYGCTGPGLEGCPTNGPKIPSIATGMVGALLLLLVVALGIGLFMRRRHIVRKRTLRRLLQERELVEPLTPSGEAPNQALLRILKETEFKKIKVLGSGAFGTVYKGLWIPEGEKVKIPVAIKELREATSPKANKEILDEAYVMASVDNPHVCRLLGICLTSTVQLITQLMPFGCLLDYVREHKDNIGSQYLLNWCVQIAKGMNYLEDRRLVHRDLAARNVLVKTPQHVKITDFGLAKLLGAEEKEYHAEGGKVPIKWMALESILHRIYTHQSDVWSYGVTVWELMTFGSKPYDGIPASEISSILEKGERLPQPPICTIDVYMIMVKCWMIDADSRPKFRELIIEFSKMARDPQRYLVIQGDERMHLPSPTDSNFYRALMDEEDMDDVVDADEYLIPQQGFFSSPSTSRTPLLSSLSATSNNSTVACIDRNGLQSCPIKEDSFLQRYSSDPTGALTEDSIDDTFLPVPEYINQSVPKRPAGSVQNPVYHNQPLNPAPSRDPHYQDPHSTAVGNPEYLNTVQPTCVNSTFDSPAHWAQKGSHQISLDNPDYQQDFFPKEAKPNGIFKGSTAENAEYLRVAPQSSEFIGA
Test [18] deals with Follistatin-related protein 3 (Homo sapiens) (UniProt O95633). The test can be described thus: FSTL3 binders on small-molecule microarrays, primary screen, biochemical, small-molecule microarray, 635 nm fluorescence (AID 1105).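 Note: score merges emission near 667 nm and signal to noise per printed spot across three slides.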 The settings on record: FSTL3 binding, higher = more signal.
Sequence of Follistatin-related protein 3 (Homo sapiens) (O95633 whole entry, looked up): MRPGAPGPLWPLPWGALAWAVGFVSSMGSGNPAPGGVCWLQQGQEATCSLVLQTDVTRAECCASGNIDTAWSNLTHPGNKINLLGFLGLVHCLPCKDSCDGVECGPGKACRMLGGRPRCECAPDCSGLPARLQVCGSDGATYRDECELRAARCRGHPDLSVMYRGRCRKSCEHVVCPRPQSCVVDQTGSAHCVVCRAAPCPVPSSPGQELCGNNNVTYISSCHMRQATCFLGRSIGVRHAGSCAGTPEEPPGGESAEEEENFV
Test [19] deals with Dickkopf-related protein 1 (Homo sapiens) (UniProt O94907). The experiment in a line: DKK1 binders on small-molecule microarrays, primary screen, biochemical, small-molecule microarray, 635 nm fluorescence scan (AID 1106).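 Note: score merges emission near 667 nm with signal to noise over three replicate slides.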 The settings on record: DKK1 binding, higher = more signal.
Sequence of Dickkopf-related protein 1 (Homo sapiens) (O94907 whole entry, looked up): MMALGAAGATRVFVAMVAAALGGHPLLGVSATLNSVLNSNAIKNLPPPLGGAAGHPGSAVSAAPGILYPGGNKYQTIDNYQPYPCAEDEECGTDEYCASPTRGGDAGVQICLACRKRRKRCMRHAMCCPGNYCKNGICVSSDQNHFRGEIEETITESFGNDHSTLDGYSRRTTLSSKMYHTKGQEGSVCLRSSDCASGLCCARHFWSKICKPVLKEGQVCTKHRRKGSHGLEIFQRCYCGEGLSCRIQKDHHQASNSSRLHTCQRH
Test [20] relates to Inhibin beta A chain (activin A). The test can be described thus: INHBA (activin A) binders on microarrays, primary screen, biochemical, small-molecule microarray, 635 nm fluorescence scan (AID 1107).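 Note: mouse activin A protein probed at 4.33 µg/mL on printed slides; score merges bound-protein fluorescence near 667 nm with spot signal-to-noise.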 The settings on record: small-molecule microarray binding, higher = more signal.

Sequence of Torsin-1A-interacting protein 2 (Homo sapiens) (Q8NFQ8 whole entry, looked up): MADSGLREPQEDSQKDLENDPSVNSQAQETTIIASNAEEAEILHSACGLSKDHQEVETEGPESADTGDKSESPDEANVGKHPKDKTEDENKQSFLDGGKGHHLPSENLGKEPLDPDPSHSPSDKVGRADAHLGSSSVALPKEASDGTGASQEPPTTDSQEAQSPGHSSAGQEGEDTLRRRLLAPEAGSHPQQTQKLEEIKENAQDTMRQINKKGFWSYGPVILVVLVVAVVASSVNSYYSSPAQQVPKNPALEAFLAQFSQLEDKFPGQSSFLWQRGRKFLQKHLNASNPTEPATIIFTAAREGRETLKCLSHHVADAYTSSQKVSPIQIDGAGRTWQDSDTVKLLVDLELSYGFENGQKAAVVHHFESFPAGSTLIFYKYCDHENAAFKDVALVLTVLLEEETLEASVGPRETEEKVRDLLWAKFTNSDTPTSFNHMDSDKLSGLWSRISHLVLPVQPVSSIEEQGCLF

Regarding `CCOC(=O)C[C@H]1[C@H](OC(=O)c2cc3ccccc3oc2=O)[C@@H](NC(=O)c2ccc3ccccc3n2)c2cc(OCCCO)ccc2N1C(=O)c1ccccc1`, the composite z-score in test [1] was 0.5; in test [5] it was 0.413; in [7], -0.0171; in test [8], 0.603; in [9], 0.724; in [10] it was 0.0745. The composite z-score is 0.564 in test [11]; 0.414 in test [12]; -0.0652 in test [13]; 1.4 in test [15]; 0.439 in test [16]; 0.344 in test [17]. In addition, the composite z-score was found to be 0.948 in test [18], 1.04 in test [19] and 0.513 in test [20]. Also, the z-score was 0.282 (inactive) in test [2]; -0.738 (inactive) in [3]; 0.156 (inactive) in test [4]; 0.471 (inactive) in test [6]; -0.38 (inactive) in [14].

In the case of `COC(=O)[C@H](C)NC(=O)CCC1CC(OC(=O)NCCc2ccc(F)cc2)CC2(CCCC(COC(=O)NCCc3ccc(Cl)cc3)O2)O1` (stereo not given in full), the composite z-score is 1.24 in [1]; 2.39 in test [5]; -0.0237 in test [7]; 0.244 in test [8]; 1.12 in test [9]; -0.0989 in [10]. The composite z-score was 0.316 in [11]; 0.0144 in test [12]; -0.615 in test [13]; 1.07 in test [15]; 0.987 in [16]; 0.344 in [17]. The composite z-score in test [18] amounted to 1.29; in test [19], 1.05; in test [20], 0.0063. In addition, the z-score in [2] was 0.86 (inactive); in test [3] it was 0.812 (inactive); in test [4], 1.2 (inactive); in [6], 0.126 (inactive); in [14], -0.137 (inactive).

For the molecule `O=C(NN=C1C[C@@H](O)[C@@H](O)[C@@H]2[C@@H]3C(=O)N(c4cccc(Oc5ccccc5)c4)C(=O)[C@@H]3CC[C@H]12)OCc1ccccc1`, the composite z-score in test [1] is -0.425; in [5] it was 0.415; in [7], -0.0812; in [8] it was 0.53; in test [9], 0.305; in test [10] it was -0.152. In addition, the composite z-score in [11] is 0.373; in test [12] it was 0.0708; in test [13] it was 0.408; in test [15], -0.113; in test [16], -0.281; in test [17], 0.116. In addition, the results for the composite z-score in [18], in test [19] and in test [20] were -0.146, -0.0924 and 0.242, respectively. The z-score in test [2] is 0.686 (inactive); in test [3], -0.141 (inactive); in [4], -0.669 (inactive); in test [6] it was 1.24 (inactive); in test [14], 0.0933 (inactive).

Turning to `CC(=O)C[C@H](O)[C@@H](NC(=O)OC(C)(C)C)C(C)C`, the composite z-score in test [1] was -0.402; in test [5], -1.18; in test [7], -0.214; in test [8], -0.198; in [9] it was -0.0052; in test [10], -0.171. For the same molecule, the composite z-score in [11] is -0.276; in test [12], -0.186; in test [13] it was -0.306; in test [15], -0.456; in test [16], -1.45; in test [17] it was -0.397. In addition, the composite z-score is -0.441 in test [18], -0.31 in test [19] and 0.123 in test [20]. The z-score in test [2] was -0.498 (inactive); in [3], -0.644 (inactive); in [4] it was 0.0836 (inactive); in [6], -0.972 (inactive); in test [14] it was -0.797 (inactive).

Consider `COc1cccc([C@H]2Oc3ccc(OC)cc3C(=NOC(C)CN3CCCc4nc(C)c(C)cc43)[C@@H]2O)c1` (stereo not given in full), for which the composite z-score was found to be 1.32 in [1]; 0.605 in [5]; 0.027 in test [7]; 0.0233 in test [8]; 0.522 in [9]; 0.0506 in test [10]. In addition, the composite z-score was -0.403 in test [11]; -0.207 in test [12]; -0.335 in test [13]; 0.474 in [15]; 0.827 in test [16]; 0.746 in test [17]. In addition, the composite z-score in test [18] was 0.0288; in test [19], 0.492; in test [20] it was -0.109. For the same molecule, the z-score was -0.906 (inactive) in [2]; -0.912 (inactive) in test [3]; -1.19 (inactive) in [4]; 0.732 (inactive) in [6]; -0.467 (inactive) in test [14].
